Here are results for six molecules from PubChem BioAssay (NCATS).

“And” between values parts separate entries of the source, which are not always exact repeats. Equal entries are not always repeated. Values without a mark were called inactive. Inconclusive results are not listed. The source made the active and inactive calls. Unless noted, calls come from the whole dose curve; as a rule, active = well fitted curve in the direction sought with a large enough effect; inconclusive = small, poorly fitted or top-dose-only effect, or another doubt; inactive = no such curve, though single readings can be large; an effect the other way counts as inactive or inconclusive.

Test [1] has as its target Cytochrome P450 3A4 (Homo sapiens) (UniProt P08684). The test is described as follows: qHTS Assay for Inhibitors and Substrates of Cytochrome P450 3A4 (AID 884). Note: series mostly up to about 57 µM; % is set by controls: 0 for no effect and ±100 for the full control effect; nearly all actives have a fitted effect of over 50% in size. Put shortly:
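Luminescent readout of luciferin produced by CYP3A4 (20 nM) dealkylation of Luciferin-PPXE, 25 uM (its KM). NADPH-driven reaction ran 60 min at RT after 10 min compound preincubation; data scaled to 57 uM ketoconazole as 100% inhibition.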

A short description of test [2]: Cell Viability - LYMP2-001 (AID 921).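 Note: series mostly up to about 92 µM; 0% = DMSO only and full inhibition = tetraoctylammonium bromide control wells; nearly all actives have a fitted effect of over 70% in size.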 The method, boiled down: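 Steps: seed 2500 lymphoblastoid cells/well; 5 hr, 37 C; add compound; 24 hr, 37 C; CellTiter-Glo reagent, 30 min room temperature; read luminescence. Concentration-response modeled by Hill equation for AC50.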
Test [3] in a line: MultiTox-Fluor Cytotoxicity Assay - LYMP1-001 - Live Cells (AID 947).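 Note: 0% = DMSO only and full inhibition = tetraoctylammonium bromide control.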
Test [4] can be described thus: Cell Viability - LYMP2-012 (AID 982).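 Note: cellular ATP by luciferase luminescence where a drop means cytotoxicity; cells exposed to compound for one day before reading; 0% = DMSO only and full loss = 92 µM tetraoctylammonium bromide; nearly all actives have a fitted effect of over 55% in size.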
Test [5] can be described thus: Cell Viability - LYMP2-016 (AID 984).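 Note: cells exposed to compound for 24 hours at 37 °C; % is set by controls: 0 for no effect and ±100 for the full control effect; nearly all actives have a fitted effect of over 55% in size.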 The method, boiled down:
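Cells were seeded at 2500 per well and rested 5 hr before a 24 hr compound exposure at 37 C. Viability was then gauged as cellular ATP by luciferase luminescence, with AC50 values fitted to the Hill equation.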

Test [6] can be described thus: Cell Viability - LYMP2-024 (AID 988).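 Note: plate controls were DMSO only for no effect and 92 µM tetraoctylammonium bromide for full effect; nearly all actives have a fitted effect of over 60% in size.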 Put shortly: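 ATP-based luminescence (CellTiter-Glo, 30 min RT) after 24 h compound exposure at 37 C of 2500 lymphoblastoid cells/well; decrease in ATP taken as cytotoxicity. qHTS concentration-response fitted to standard Hill equation for AC50.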
The target in test [7] is Estrogen receptor (Homo sapiens) (UniProt P03372). The test is described as follows: qHTS assay for small molecule antagonists of estrogen receptor alpha signaling (AID 588513; active = well fitted curve in the direction sought with a large enough effect in the signal ratio, with a control signal flat, not every such curve was filed as active; the % refers to the signal ratio; note: % is set by controls: 0 for no effect and ±100 for the full control effect). The method, boiled down: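 Fluorescence from CCF4 substrate after 2 h at room temperature gave reporter activity; cells had been exposed to compound and 0.5nM 17-beta-estradiol for 18 h at 37 C. Hill-equation fitting yielded IC50 and maximal response.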
Estrogen receptor (Homo sapiens), sequence (P03372 whole entry, looked up): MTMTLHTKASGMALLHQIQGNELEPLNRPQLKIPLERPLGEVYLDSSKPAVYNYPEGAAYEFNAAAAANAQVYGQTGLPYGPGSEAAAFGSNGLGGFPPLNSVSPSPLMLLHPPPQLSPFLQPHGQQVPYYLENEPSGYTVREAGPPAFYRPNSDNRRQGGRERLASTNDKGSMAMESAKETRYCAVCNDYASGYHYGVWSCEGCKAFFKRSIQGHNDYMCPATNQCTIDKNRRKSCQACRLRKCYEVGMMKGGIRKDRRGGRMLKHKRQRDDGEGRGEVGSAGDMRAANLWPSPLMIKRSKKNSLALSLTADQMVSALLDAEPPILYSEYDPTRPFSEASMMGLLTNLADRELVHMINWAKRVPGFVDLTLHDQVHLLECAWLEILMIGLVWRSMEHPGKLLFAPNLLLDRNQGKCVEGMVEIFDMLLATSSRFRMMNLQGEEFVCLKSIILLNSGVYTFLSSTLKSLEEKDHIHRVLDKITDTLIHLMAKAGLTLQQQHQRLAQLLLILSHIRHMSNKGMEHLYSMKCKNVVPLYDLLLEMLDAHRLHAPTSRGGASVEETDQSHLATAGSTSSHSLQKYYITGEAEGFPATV

The target is the same in test [8]. The test is described as follows: qHTS assay for small molecule agonists of estrogen receptor alpha signaling (AID 588514; calls by dose curve; note: nearly all actives have a fitted effect of over 70% in size; note: potency is the fitted concentration of half-maximal effect;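 for activation: 0% = vehicle only and 100% = reference agonist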). Put shortly:
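Read-out: CCF4 fluorescence from a beta-lactamase reporter in ER-alpha-UAS-bla HEK 293 cells after 18 hrs of compound exposure at 37 C. Normalized to 20 nM 17-beta-estradiol (100%) and DMSO (0%).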
A general note: In qHTS, concentration-response curves come from the screen itself.

Test [9] deals with Glucocorticoid receptor (Homo sapiens) (UniProt P04150). Kind of test: qHTS assay for small molecule agonists of glucocorticoid receptor signaling (AID 588532; active = well fitted curve in the direction sought with a large enough effect in the signal ratio, with a control signal flat; the % refers to the signal ratio;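 note: 100% = dexamethasone at 0.1 µM and 0% = DMSO only wells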). The note with it: HeLa MMTV-bla, beta-lactamase ratio, agonist, 18 h; active compounds read high; percent of dexamethasone control, DMSO zero. The method, boiled down:
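MMTV-bla HeLa beta-lactamase reporter cells in 1% charcoal/dextran FBS medium, compounds up to 92 uM for 18 h at 37 C, CCF4 readout; normalized to 0.1 uM dexamethasone (100%), EC50 and efficacy from Hill fits.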

Test [10] shares this target. Kind of test: qHTS assay for small molecule antagonists of glucocorticoid receptor signaling (AID 588533; active = well fitted inhibition curve with a large enough effect in the signal ratio, with a control signal flat, not every such curve was filed as active; the % refers to the signal ratio;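 note: cells stimulated with 2 nM dexamethasone as agonist; % is set by controls: 0 for no effect and ±100 for the full control effect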). The method, boiled down:
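Antagonist-mode qHTS: compound titrations added to GRE-bla HeLa cells, then dexamethasone 2 nM final; 18 h, 37 C. CCF4 FRET fluorescence normalized to dexamethasone and DMSO; IC50 from Hill fit.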

For test [11], the target named is Peroxisome proliferator-activated receptor gamma (Homo sapiens) (UniProt P37231). Kind of test: qHTS assay for small molecule agonists of peroxisome proliferator-activated receptor gamma signaling (AID 588536; active = well fitted curve in the direction sought with a large enough effect in the signal ratio, with a control signal flat, not every such curve was filed as active; the % refers to the signal ratio). The method, boiled down: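 Using GeneBLAzer HEK293 cells, response was quantified by CCF4 fluorescence and normalized between basal DMSO (0%) and rosiglitazone 2 uM (100%); curves yielded half-maximal stimulation concentration and efficacy.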
Peroxisome proliferator-activated receptor gamma (Homo sapiens), sequence (P37231 whole entry, looked up): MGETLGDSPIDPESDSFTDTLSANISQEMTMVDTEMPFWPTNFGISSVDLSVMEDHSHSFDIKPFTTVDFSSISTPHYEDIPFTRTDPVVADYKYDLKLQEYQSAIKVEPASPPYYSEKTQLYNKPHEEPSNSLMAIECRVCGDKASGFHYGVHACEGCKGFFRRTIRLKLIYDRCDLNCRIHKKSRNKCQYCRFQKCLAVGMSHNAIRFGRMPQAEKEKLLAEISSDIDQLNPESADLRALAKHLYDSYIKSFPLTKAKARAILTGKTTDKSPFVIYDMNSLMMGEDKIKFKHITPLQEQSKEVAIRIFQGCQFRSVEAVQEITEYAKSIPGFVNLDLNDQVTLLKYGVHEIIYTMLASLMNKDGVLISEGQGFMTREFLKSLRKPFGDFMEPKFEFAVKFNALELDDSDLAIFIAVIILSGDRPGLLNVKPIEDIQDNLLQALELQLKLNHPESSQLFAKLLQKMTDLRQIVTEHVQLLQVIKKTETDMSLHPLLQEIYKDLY

In test [12] the target is Retinoic acid receptor RXR-alpha (Homo sapiens) (UniProt P19793). Kind of test: qHTS assay for small molecule agonists of retinoid X receptor alpha signaling (AID 588544; calls by dose curve).
Retinoic acid receptor RXR-alpha (Homo sapiens), sequence (P19793 whole entry, looked up): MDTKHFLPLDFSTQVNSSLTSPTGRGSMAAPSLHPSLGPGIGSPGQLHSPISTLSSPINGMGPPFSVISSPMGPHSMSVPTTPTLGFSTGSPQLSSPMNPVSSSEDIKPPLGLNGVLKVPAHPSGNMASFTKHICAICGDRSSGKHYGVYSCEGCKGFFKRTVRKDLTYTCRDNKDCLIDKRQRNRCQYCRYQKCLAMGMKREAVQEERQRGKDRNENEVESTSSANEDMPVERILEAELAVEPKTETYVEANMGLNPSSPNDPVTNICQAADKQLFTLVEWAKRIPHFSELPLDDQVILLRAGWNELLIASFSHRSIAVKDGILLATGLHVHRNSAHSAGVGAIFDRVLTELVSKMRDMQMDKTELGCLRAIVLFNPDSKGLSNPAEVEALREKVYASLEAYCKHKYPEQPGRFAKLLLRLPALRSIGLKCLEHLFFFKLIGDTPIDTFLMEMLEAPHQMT
The target of test [13] is Thyroid hormone receptor beta (Homo sapiens) (UniProt P10828). The test is described as follows: qHTS assay for small molecule antagonists of thyroid hormone receptor beta signaling (AID 588547; active = well fitted inhibition curve with a large enough effect in the signal ratio, with a control signal flat, not every such curve was filed as active; the % refers to the signal ratio;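 note: cells stimulated with 0.4 nM T3 agonist during compound exposure; series mostly up to about 77 µM; % is set by controls: 0 for no effect and ±100 for the full control effect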). The settings on record: TR-UAS-bla HEK293, beta-lactamase ratio, antagonist mode, 18 h. Put shortly: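 TR-UAS-bla GripTite HEK293 cells in 2% charcoal/dextran FBS medium; compounds 0.59 nM to 92 uM with T3 at 0.4nM final, 18 h at 37 C. Beta-lactamase read by CCF4 fluorescence (460/530 nm); Hill fits gave IC50 and efficacy.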
Thyroid hormone receptor beta (Homo sapiens), sequence (P10828 whole entry, looked up): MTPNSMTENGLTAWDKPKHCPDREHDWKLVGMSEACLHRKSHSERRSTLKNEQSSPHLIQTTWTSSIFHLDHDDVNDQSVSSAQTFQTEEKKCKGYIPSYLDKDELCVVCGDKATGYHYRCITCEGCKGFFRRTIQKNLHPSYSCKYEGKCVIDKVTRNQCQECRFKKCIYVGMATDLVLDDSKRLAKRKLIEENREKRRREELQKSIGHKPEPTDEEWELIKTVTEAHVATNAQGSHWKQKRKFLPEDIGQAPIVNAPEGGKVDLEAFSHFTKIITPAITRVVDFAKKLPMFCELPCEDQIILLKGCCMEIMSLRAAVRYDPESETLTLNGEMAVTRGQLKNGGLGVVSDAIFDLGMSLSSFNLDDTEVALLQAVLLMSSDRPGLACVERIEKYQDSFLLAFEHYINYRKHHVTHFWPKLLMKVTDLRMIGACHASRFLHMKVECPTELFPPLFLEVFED

A short description of test [14]: qHTS assay for small molecule activators of the p53 signaling pathway (AID 651743; active = well fitted activation curve with a large enough effect in the signal ratio, not every such curve was filed as active; the % refers to the signal ratio; note: series mostly up to about 92 µM; % of control where 0% means no effect). The settings on record: HCT-116 p53RE-bla, beta-lactamase FRET ratio, 16 h; activation: active compounds read high. The method, boiled down: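 Reporter: beta-lactamase driven by p53 response elements, stably integrated in HCT-116 cells. Cells seeded at 4,000/well, 5 h preincubation, compound (DMSO) 16 h at 37 C; B/G FRET substrate 2 h RT; fluorescence intensity read.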

Test [15] addresses Tumor necrosis factor (Homo sapiens) (UniProt P01375). Kind of test: qHTS assay to identify small molecules that stimulate Tumor Necrosis Factor-alpha (TNF-alpha) secretion (AID 651757; active = well fitted curve in the direction sought with a large enough effect in the signal ratio; the % refers to the signal ratio; note: 0% is about no effect). Put shortly:
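THP-1 cells, 3000/well; compound 17 hrs, 37 C; add cryptate/XL665 anti-TNF-alpha antibody pair; 3 hr RT; TR-FRET (HTRF) read of secreted TNF-alpha. Quantitative HTS format.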

Test [16] in a line: qHTS assay for environmental chemicals that activate the Aryl hydrocarbon Receptor (AhR) signaling pathway (AID 651777). Note: % of control where 0% means no effect; nearly all actives have a fitted effect of over 15% in size. The note with it: 1A2-DRE human hepatoma cells, luciferase, 24 h; activation: active compounds read high. Put shortly:
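Following a 24 hr incubation with test chemicals at 37 C and 5% CO2, 1A2-DRE human hepatoma cells received One-Glo reagent; after 30 min at room temperature, luciferase output reflected CYP1A2 induction via AhR.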

The target of test [17] is Nuclear receptor ROR-gamma (Homo sapiens) (UniProt P51449). Kind of test: qHTS assay for small molecule antagonists of the retinoid-related orphan receptor gamma (ROR-gamma) signaling pathway (AID 651802).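 Note: CHO cells with doxycycline-induced ROR-gamma expression; luciferase reporter luminescence driven by ROR response element; series mostly up to about 92 µM; % is set by controls: 0 for no effect and ±100 for the full control effect; nearly all actives have a fitted effect of over 60% in size.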 The method, boiled down: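 Luciferase read-out: ONE-Glo luminescence after 30 min at room temperature, following 16hr doxycycline induction at 37C, 5% CO2 of CHO cells with TET-inducible ROR and RORE-LUC reporter; decreased luminescence = reduced reporter activity.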
Nuclear receptor ROR-gamma (Homo sapiens), sequence (P51449 whole entry, looked up): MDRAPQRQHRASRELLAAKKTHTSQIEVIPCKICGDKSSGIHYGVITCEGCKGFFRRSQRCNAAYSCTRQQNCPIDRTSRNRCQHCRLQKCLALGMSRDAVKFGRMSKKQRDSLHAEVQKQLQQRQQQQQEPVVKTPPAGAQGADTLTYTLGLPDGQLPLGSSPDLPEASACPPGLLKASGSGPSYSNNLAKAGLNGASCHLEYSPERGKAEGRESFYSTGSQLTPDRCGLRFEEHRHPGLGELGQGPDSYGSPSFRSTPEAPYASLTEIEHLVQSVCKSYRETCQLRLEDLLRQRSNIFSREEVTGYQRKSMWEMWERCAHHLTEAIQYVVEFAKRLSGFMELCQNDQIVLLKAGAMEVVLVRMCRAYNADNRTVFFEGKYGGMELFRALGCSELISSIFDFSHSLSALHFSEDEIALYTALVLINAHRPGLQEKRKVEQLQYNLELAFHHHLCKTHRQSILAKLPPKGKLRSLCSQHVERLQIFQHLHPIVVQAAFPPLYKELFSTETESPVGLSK

A short description of test [18]: qHTS assay for small molecule antagonists of the retinoid-related orphan receptor gamma (ROR-gamma) signaling pathway - cell viability counter screen (AID 720652; active = well fitted curve in the direction sought with a large enough effect in the repeat runs; an effect the other way counts as inactive or inconclusive;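 note: CHO reporter cells with doxycycline-induced ROR-gamma expression; series mostly up to about 92 µM; compound exposure lasted 16 hr before ATP read; % is set by controls: 0 for no effect and ±100 for the full control effect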). The method, boiled down: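 CHO RORE-LUC/TET-ROR line, 1,000 cells/well, 37 C 5% CO2 5 hr; cpd or DMSO + doxycycline induction, 16 hr. CellTiter-Glo, 30 min RT, luminescence = ATP content.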
Test [19] concerns the target Nuclear receptor subfamily 1 group I member 2 (Rattus norvegicus) (UniProt Q9R1A7). Kind of test: qHTS assay for small molecule activators of the rat pregnane X receptor (rPXR) signaling pathway (AID 651751; call rule not given here; note: 0% is about no effect). The note with it: rPXR reporter cells, luciferase (One-Glo), 24 h.
Test [20] is described as follows: Cell Viability - LYMP2-010 (AID 981).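 Note: cells exposed to compound for 24 hours at 37 °C; % is set by controls: 0 for no effect and ±100 for the full control effect; nearly all actives have a fitted effect of over 55% in size.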 Put shortly:
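qHTS cytotoxicity, 1536-well: 2500 cells/well, 5 hr settle, 24 hr compound at 37 C, CellTiter-Glo 30 min RT, luminescence read. Decrease in ATP = toxicity; AC50 via standard Hill equation. Positive control tetraoctylammonium bromide.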

Tumor necrosis factor (Homo sapiens), sequence (P01375 whole entry, looked up): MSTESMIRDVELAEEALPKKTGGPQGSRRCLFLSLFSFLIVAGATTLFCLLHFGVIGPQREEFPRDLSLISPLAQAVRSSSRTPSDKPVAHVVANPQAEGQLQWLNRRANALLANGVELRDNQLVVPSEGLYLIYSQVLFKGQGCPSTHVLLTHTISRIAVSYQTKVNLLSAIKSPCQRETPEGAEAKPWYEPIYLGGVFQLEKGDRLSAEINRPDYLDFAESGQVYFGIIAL
Glucocorticoid receptor (Homo sapiens), sequence (P04150 whole entry, looked up): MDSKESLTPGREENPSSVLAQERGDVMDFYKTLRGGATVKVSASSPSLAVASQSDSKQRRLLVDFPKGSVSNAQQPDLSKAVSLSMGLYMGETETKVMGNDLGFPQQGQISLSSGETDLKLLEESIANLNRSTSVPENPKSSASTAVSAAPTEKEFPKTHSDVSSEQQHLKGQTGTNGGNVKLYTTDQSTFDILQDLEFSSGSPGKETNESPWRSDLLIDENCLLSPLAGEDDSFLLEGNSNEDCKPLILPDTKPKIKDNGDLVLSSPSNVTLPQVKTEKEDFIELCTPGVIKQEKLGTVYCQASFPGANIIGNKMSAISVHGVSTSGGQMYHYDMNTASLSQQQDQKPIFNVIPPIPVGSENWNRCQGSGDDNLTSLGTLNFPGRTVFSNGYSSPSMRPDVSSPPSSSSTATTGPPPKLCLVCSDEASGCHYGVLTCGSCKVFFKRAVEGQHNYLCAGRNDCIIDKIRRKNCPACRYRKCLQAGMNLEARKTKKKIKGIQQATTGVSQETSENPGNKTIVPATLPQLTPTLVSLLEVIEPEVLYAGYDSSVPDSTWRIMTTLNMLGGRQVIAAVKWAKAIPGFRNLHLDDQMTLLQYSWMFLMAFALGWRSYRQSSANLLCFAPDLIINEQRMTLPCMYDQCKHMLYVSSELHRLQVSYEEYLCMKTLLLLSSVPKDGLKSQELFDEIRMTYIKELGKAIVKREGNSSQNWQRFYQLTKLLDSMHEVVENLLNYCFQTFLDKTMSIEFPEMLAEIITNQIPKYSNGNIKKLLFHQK
Nuclear receptor subfamily 1 group I member 2 (Rattus norvegicus), sequence (Q9R1A7 whole entry, looked up): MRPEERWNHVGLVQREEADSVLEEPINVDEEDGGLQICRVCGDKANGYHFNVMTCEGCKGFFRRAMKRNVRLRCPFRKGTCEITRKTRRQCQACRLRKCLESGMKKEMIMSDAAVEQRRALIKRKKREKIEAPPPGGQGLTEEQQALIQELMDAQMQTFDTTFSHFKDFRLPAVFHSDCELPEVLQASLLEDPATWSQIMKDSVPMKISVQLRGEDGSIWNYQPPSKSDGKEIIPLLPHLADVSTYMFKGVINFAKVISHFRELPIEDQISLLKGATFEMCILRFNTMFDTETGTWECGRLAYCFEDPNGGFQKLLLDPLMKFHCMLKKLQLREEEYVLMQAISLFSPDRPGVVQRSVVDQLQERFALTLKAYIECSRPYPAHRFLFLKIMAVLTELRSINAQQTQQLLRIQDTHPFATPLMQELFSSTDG
Cytochrome P450 3A4 (Homo sapiens), sequence (P08684 whole entry, looked up): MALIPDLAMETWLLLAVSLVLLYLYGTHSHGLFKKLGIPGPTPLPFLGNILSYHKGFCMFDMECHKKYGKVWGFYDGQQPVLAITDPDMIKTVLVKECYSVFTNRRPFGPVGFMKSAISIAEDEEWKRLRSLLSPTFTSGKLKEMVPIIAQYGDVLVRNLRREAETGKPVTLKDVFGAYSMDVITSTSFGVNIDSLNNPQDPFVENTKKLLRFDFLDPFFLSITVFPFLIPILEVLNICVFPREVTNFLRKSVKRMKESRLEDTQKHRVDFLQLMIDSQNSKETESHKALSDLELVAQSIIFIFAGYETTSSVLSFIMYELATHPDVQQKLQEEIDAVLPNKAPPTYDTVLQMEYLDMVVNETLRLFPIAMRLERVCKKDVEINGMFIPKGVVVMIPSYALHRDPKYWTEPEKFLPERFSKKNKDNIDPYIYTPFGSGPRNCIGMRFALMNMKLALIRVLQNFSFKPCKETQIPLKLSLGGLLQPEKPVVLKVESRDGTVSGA

For `Cc1ccc(O)c(C)c1`, the Potency result in test [1], in test [2], in test [3], in test [4], in [5] and in test [6] was “inactive” throughout. The Potency entry in test [7], in test [8], in [10], in [12], in [17] and in test [18] was “inactive” each time. The activation is 12.9% and 20.9% in [9]; -2.98% and 8.45% and 2.43% in test [14]; -0.285% and -2.95% and -1.2% in [16]. Also, the outcome in [11] and in test [15] was inactive. Also, the activity change % (negative = inhibition) in test [13] was 2.23% and -13.2% and -16.1%. In addition, the max response in [19] was -2.91% and 1.12% and -5.05%.
On to `CN=C=S`, for which the Potency result in test [1], in test [2], in test [3], in test [20], in test [4] and in [5] was “inactive” each time. The Potency result in [6], in test [7], in test [12] and in [17] was “inactive” throughout. The Potency in [8] is 20 µM (active). Moreover, the molecule was classed as inactive in test [11] and in test [15]. The activity change % (negative = inhibition) in [13] was -1.38% and -7.2%. The activation in test [14] was -0.537% and -2.4%; in test [16], 0.215% and 0.204%. For the same molecule, the max response in test [19] is 1.38% and 4.99%.
Consider `C=CCOC(=O)c1ccccc1N`, for which the Potency entry in test [1], in test [2], in [3], in test [20], in test [4] and in test [5] was “inactive” throughout. Besides, the Potency result in [6], in [7], in test [8], in test [10], in test [12] and in test [17] was “inactive” each time. Further, in [18], the Potency entry is “inactive”. Moreover, the activation in test [9] is 3.1%. Besides, the result in test [11] and in test [15] was inactive. Moreover, the activity change % (negative = inhibition) in [13] is -21.1%. Also, the max response in [19] was 4.98%.
Turning to `Nc1ccccc1Cl`, the Potency result in [1], in test [2], in test [3], in [20], in test [4] and in test [5] was “inactive” in each case. The Potency entry in test [6], in test [7], in test [8], in test [10], in test [12] and in [17] was “inactive” throughout. In addition, the activation in [9] is -0.0832%; in test [14], -1.73%; in [16], 0.951%. Further, the call in [11] and in test [15] was inactive. The activity change % (negative = inhibition) in test [13] was -4.52%. The max response in [19] was 9.37%.
On to `[O-][Br+2]([O-])O`, for which the Potency result in [1], in test [2], in test [20], in test [4], in test [5] and in test [6] was “inactive” in each case. Besides, the Potency entry in test [7], in test [8], in [10], in test [12], in test [17] and in test [18] was “inactive” throughout. In addition, the activation was 11.8% and -3.56% in test [9]; -0.499% and 0.319% in [14]; 0.946% and -0.602% in test [16]. The molecule was classed as inactive in [11] and in test [15]. In addition, the activity change % (negative = inhibition) in test [13] was 6.91% and -5.45%.
Take `ClCBr`: the Potency entry in test [1], in test [3], in [6], in test [7], in [8] and in [10] was “inactive” throughout. The Potency result in [12], in test [17] and in [18] was “inactive” throughout. Besides, the activation in test [9] is -4.32%; in [16], -0.711%. In addition, the molecule was called inactive in [11] and in test [15]. The activity change % (negative = inhibition) in test [13] is 5.81%. Moreover, the max response in test [19] was 0.745%.
